Measurements as given in PubChem BioAssay (Tox21).
Results filed as inconclusive are left out. The source made the active and inactive calls. Calls follow the shape of the full dose curve.

Assay: qHTS assay for small molecules that induce genotoxicity in human embryonic kidney cells expressing luciferase-tagged ATAD5 - cell viability (AID 651634); also: nearly all actives have a fitted effect of over 25% in size
Settings: HEK293T ATAD5-luc cells viability, CellTiter-Fluor, 15.5 h; series mostly up to 83.3 µM; activity, negative = cytotoxicity: at the top concentration
Excerpt: National Center for Advancing Translational Sciences [NCATS]
NIH Chemical Genomics Center [NCGC]
U.S. Environmental Protection Agency [EPA]
National Institutes of Environmental Health Sciences [NIEHS]
National Toxicology Program [NTP]
U.S. Food and Drug Administration [FDA]
Enhanced Level of Genome Instability Gene 1 (ELG1; human ATAD5) protein levels increase in response to various types of DNA damage. Using a luciferase reporter-gene tagged with ElG1, a cell-based assay [developed by Kyungjae Myung, NHGRI, NIH] was used to measure the induction of ATAD5 in human embryonic kidney cells (HEK293T). So, increase in luciferase activity can be used to identify the compounds that cause genetic stress. In addition to genotoxicity, these cells were also used to test for cytotoxicity by measuring the protease activity within live cells.
Tox21 Assay Protocol Summary:
For cytotoxicity screening, 2,000 cells in 5 uL/well were dispensed into white, solid-bottom 1536-well plates using a Multidrop Combi (Thermo Scientific) dispenser. Following transfer of 23 nL compound or DMSO vehicle by a pin tool, the plates were incubated 15.5 hr at 37C and 5% CO2. 1 ul CellTiter-Fluor reagent (Promega, Madison, WI) was then added to each plate and following 30 min incubation at 37C, fluorescence intensity was quantified on a ViewLux CCD-based plate reader.
% is scaled to controls: 0 for no effect and ±100 for the full control effect.

Row | Structure (SMILES) | activity, negative = cytotoxicity | Potency
1 | C[C@H]1C[C@@H](O)CC(C)(C)C1 | 22.1% (inactive) | –
2 | C=CCS(=O)(=O)O | 5.23% (inactive) | –
3 | C=COCC1CCC(CO)CC1 (stereo not given) | -25% (inactive) | –
4 | CC(=O)CC(C)C | -7.22% (inactive) | –
5 | O=C1OC(=O)C2CCCCC12 (stereo not given) | 17.4% (inactive) | –
6 | COC(=O)c1cc(C(=O)OC)cc(S(=O)(=O)O)c1 | 25.9% (inactive) | –
7 | O=c1cc(-c2ccccc2)oc2ccccc12 | – | inactive
8 | O=C(O)CCCl | 18.3% [at 95.3 µM] (inactive) | –
9 | CN(C)CCCSc1ccccc1NC(=O)/C=C/c1ccccc1 | 18.2% (inactive) | –
10 | O=C1CCCC(=O)C1 | -6.11% (inactive) | –
11 | C=CCOCC(CC)(CO)COCC=C | 27.1% (inactive) | –
12 | Nc1ccccc1S(=O)(=O)O | 6.86% (inactive) | –
13 | Cc1c(NC(C)C)c(=O)n(-c2ccccc2)n1C | 8.98% (inactive) | –
14 | N=C(N)c1ccc2cc(OC(=O)c3ccc(N=C(N)N)cc3)ccc2c1 | 18.2% (inactive) | –
15 | CCOC(=O)Nc1ccc(NCc2ccc(F)cc2)nc1N | – | inactive
16 | NS(=O)(=O)c1cc2c(cc1Cl)NC(C1CC3C=CC1C3)NS2(=O)=O (stereo not given) | -14.1% (inactive) | –
17 | CN(C)CCCNCCCN(C)C | -10.6% (inactive) | –
18 | OC1CCCCC1c1ccccc1 (stereo not given) | -21.9% (inactive) | –
19 | CCCc1cc(C(N)=S)ccn1 | 14.4% (inactive) | –
20 | Cc1cccn2c(=O)c(-c3nnn[nH]3)cnc12 | 18.6% (inactive) | –

Row | Structure (SMILES) | activity, negative = cytotoxicity | Potency
21 | O=[N+]([O-])c1ccc(F)cc1F | 11.2% [at 95.3 µM] (inactive) | –
22 | C[C@H](NC(CCc1ccccc1)C(=O)O)C(=O)N1CCC[C@H]1C(=O)O (stereo not given in full) | -9.03% (inactive) | –
23 | COCCc1ccc(OCC(O)CNC(C)C)cc1 (stereo not given) | – | inactive
24 | CCCCCCCCCCCCCC=O | 13.3% [at 8.08 µM] (inactive) | –
25 | C/C=C(\C)C#N | 17.7% (inactive) | –
26 | O=C(CCCN1CCN(c2ccccn2)CC1)c1ccc(F)cc1 | 14.8% (inactive) | –
27 | CCN(CC)CCOCCOC(=O)C1(c2ccccc2)CCCC1 | 8.26% (inactive) | –
28 | CO/N=C(/C(=O)N[C@@H]1C(=O)N2C(C(=O)OCOC(=O)C(C)(C)C)=C(C)CS[C@H]12)c1csc(N)n1 | 12.1% (inactive) | –
29 | O=C1CCCCCCCCCCCN1 | – | inactive
30 | NS(=O)(=O)c1ccc(C(=O)O)cc1 | 10.3% (inactive) | –
31 | O=c1[nH]c(=O)n([C@H]2C[C@H](O)[C@@H](CO)O2)cc1I | -10.5% [at 39.1 µM] (inactive) | –
32 | O=C(O)COc1nn(Cc2ccccc2)c2ccccc12 | 0.887% (inactive) | –
33 | NC(=O)c1cn(Cc2c(F)cccc2F)nn1 | 8.71% (inactive) | –
34 | N=C(N)c1ccccc1 | 7.05% (inactive) | –
35 | CO[Si](CCCOCC1CO1)(OC)OC (stereo not given) | – | inactive
36 | CCOC(=O)c1cccc(N)c1 | 16% (inactive) | –
37 | CN1CC(=O)NC1=N | 13.1% (inactive) | –
38 | FC1(F)C(F)(F)C(F)(F)C2(F)C(F)(F)C(F)(F)C(F)(F)C(F)(F)C2(F)C1(F)F (stereo not given) | 14.4% (inactive) | –
39 | CCCCCOC(=O)CCCCC | 9.14% (inactive) | –
40 | NC(=O)Nc1ccccc1 | 15% (inactive) | –
